Data on 37 compounds can be found in PubChem BioAssay (NCI).

About 83,000 compounds went through this panel and 20% of them were active in at least one assay; those are over-represented in the sample as a whole.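 The endpoint reported here, percent growth, reads 100 for growth as untreated, 0 for no net growth and -100 for all cells dead.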 Values without a mark were called inactive. Calls of active or inactive are those of the source. How the source made its calls: active means growth percent below 10; inactive means the rest.

In the first test the test system is SK-MEL-5 melanoma. In words: NCI-60 one-dose screen, 48 h (100 = growth as untreated, 0 = no growth, -100 = all killed). To be noted: 10 µM unless noted.
Consider `Cc1cc(C(=O)NN)c(C#N)c(=O)[nH]1`, for which the growth was 95.7%.

With `COC1OC(CO)C(OC)C(O)C1O` (configuration not stated), the growth was 103%.

Take `CCOC(=O)/C(O)=C(\C=N\C(=S)Nc1ccc(Cl)c(Cl)c1)C(=O)OCC`: the growth was 91.7%.

`O=C(c1ccccc1)c1ccc(-c2ccc(O)cc2)cc1`: the growth is 23.6%.

As for `CC(=O)C1C(=O)C(=O)N(c2cccc([N+](=O)[O-])c2)C1=O` (configuration not stated), the growth was 107%.

As to `CCOC(OCC)C(=O)c1ccccc1`, the growth is 96.1%.

As for `Cc1ccc(O)c(N)c1`, the growth was 103%.

With `COC(=O)c1ccccc1C(=O)c1c(C)cc(C)cc1C`, the growth is 101%.

In the case of `COc1cc(-c2ccc(NC(=O)CC(C)=O)c(OC)c2)ccc1NC(=O)CC(C)=O`, the growth was 98.1%.

Regarding `Oc1cccc(CNC2CCCCC2)c1`, the growth is 103%.

`COc1ccc(C(=O)C(=O)c2ccccc2)cc1`: the growth was 90.7%.

Regarding `CSc1cnc2ccccc2n1`, the growth is 105%.

Take `Nc1ccc2c(c1)Cc1cc(N)c(N)cc1-2`: the growth was 93.4%.

In the case of `CCCCN(C(=O)CC)c1ccccc1`, the growth is 100%.

Turning to `Nc1c(Br)cc(O)c2c1C(=O)c1ccccc1C2=O`, the growth was 96.7%.

`CC(=O)N(C(C)=O)c1ccc(C)cc1`: the growth is 95.5%.

On to `Cc1cc(CC(=O)NCCO)n(CCO)c(=O)c1`, for which the growth was 104%.

Turning to `CCOC(=O)c1ccc(NC(C)=O)o1`, the growth was 97.9%.

The subject of a further test is UACC-62 melanoma. Described as above. The settings on record: 10 µM unless noted.
As to `Nc1nc(Cl)cc(Cl)n1`, the growth was 107%.

On to `CCCCCCCCCCCCCCCCOc1ccccc1NC(=O)CC(C)=O`, for which the growth is 78.7%.

For `Cc1cc(Cc2ccccc2)c(O)c(Cc2ccccc2)c1`, the growth is 71.4%.

For the compound `Nc1cc(N)ncn1`, the growth is 99.6%.

With `CC(C)(C)NCCC(O)c1cc(C(F)(F)F)nc2c(C(F)(F)F)cccc12` (configuration not stated), the growth is 74.7%.

Turning to `C=C(OC(C)=O)c1ccccc1`, the growth is 97%.

`O=Cc1c(O)c2ccccc2[nH]c1=O`: the growth was 87.9%.

Take `CN=S(=O)(OCCCCCOS(=O)(=NC)c1ccc(C)cc1)c1ccc(C)cc1` (configuration not stated): the growth is 86.5%.

Regarding `CCOC(=O)c1c(C)[nH]c(C)c1C=O`, the growth was 91.2%.

For the compound `O=C(NCc1ccccc1)/C(=C/c1ccccc1)NC(=O)c1ccccc1`, the growth was 93.5%.

Take `O=c1cc(Cl)nc2ccccn12`: the growth was 117%.

`Oc1cc(O)c2c(c1)O[C@H](c1ccc(O)c(O)c1)[C@@H](O)C2`: the growth is 106%.

On to `CCOP(=O)(NC(c1ccccc1)c1ccccc1)OCC`, for which the growth was 114%.

Turning to `Cc1ccc2nc(N)nnc2c1`, the growth was 105%.

For `Cc1ccc(S(N)(=O)=O)cc1Cl`, the growth is 105%.

For `Nc1cc2ccccc2c(O)c1O`, the growth was 90.9%.

Take `CC(C)N1CC(=O)N2CSCC2C1=O` (configuration not stated): the growth was 104%.

In the case of `CCOC(=N)CC(=O)Nc1cccc(C)c1Cl`, the growth is 93.9%.

As for `Cc1cc2c(C(C)C)c(O)c(O)c(C=Nc3ccccc3[N+](=O)[O-])c2c(O)c1-c1c(C)cc2c(C(C)C)c(O)c(O)c(C=Nc3ccccc3[N+](=O)[O-])c2c1O`, the growth was 96.5%.

For `Cc1cc(C(=O)NN)c(C#N)c(=O)[nH]1`, the growth was 89.8%.

As for `COC1OC(CO)C(OC)C(O)C1O` (configuration not stated), the growth is 96.2%.

For `CCOC(=O)/C(O)=C(\C=N\C(=S)Nc1ccc(Cl)c(Cl)c1)C(=O)OCC`, the growth was 88.4%.

As for `O=C(c1ccccc1)c1ccc(-c2ccc(O)cc2)cc1`, the growth was 48.5%.

Take `CC(=O)C1C(=O)C(=O)N(c2cccc([N+](=O)[O-])c2)C1=O` (configuration not stated): the growth is 100%.

With `CCOC(OCC)C(=O)c1ccccc1`, the growth is 111%.

As for `Cc1ccc(O)c(N)c1`, the growth was 81.5%.

Regarding `COC(=O)c1ccccc1C(=O)c1c(C)cc(C)cc1C`, the growth is 92.5%.

For `COc1cc(-c2ccc(NC(=O)CC(C)=O)c(OC)c2)ccc1NC(=O)CC(C)=O`, the growth was 102%.

Regarding `Oc1cccc(CNC2CCCCC2)c1`, the growth is 96.5%.

As for `COc1ccc(C(=O)C(=O)c2ccccc2)cc1`, the growth was 99.2%.

Regarding `CSc1cnc2ccccc2n1`, the growth was 97.1%.

Take `Nc1ccc2c(c1)Cc1cc(N)c(N)cc1-2`: the growth was 94%.

With `CCCCN(C(=O)CC)c1ccccc1`, the growth was 99.2%.

Regarding `Nc1c(Br)cc(O)c2c1C(=O)c1ccccc1C2=O`, the growth was 87.4%.

On to `CC(=O)N(C(C)=O)c1ccc(C)cc1`, for which the growth is 91.4%.

For `Cc1cc(CC(=O)NCCO)n(CCO)c(=O)c1`, the growth was 105%.

As to `CCOC(=O)c1ccc(NC(C)=O)o1`, the growth was 90.4%.

Another test deals with LOX IMVI melanoma. The description is as above. To be noted: 10 µM.
As to `Nc1nc(Cl)cc(Cl)n1`, the growth is 92.5%.

For `CCCCCCCCCCCCCCCCOc1ccccc1NC(=O)CC(C)=O`, the growth is 107%.

Consider `Cc1cc(Cc2ccccc2)c(O)c(Cc2ccccc2)c1`, for which the growth was 80.7%.

For the compound `Nc1cc(N)ncn1`, the growth was 98.4%.

For `CC(C)(C)NCCC(O)c1cc(C(F)(F)F)nc2c(C(F)(F)F)cccc12` (configuration not stated), the growth is 1.78% (active).

As to `C=C(OC(C)=O)c1ccccc1`, the growth is 94.4%.

Take `O=Cc1c(O)c2ccccc2[nH]c1=O`: the growth was 98.5%.

Consider `CN=S(=O)(OCCCCCOS(=O)(=NC)c1ccc(C)cc1)c1ccc(C)cc1` (configuration not stated), for which the growth was 88.1%.

With `CCOC(=O)c1c(C)[nH]c(C)c1C=O`, the growth is 97.9%.

As for `O=C(NCc1ccccc1)/C(=C/c1ccccc1)NC(=O)c1ccccc1`, the growth is 98.3%.

Take `O=c1cc(Cl)nc2ccccn12`: the growth is 103%.

`Oc1cc(O)c2c(c1)O[C@H](c1ccc(O)c(O)c1)[C@@H](O)C2`: the growth is 100%.

As to `CCOP(=O)(NC(c1ccccc1)c1ccccc1)OCC`, the growth was 93.1%.

As to `Cc1ccc2nc(N)nnc2c1`, the growth was 100%.

As to `Cc1ccc(S(N)(=O)=O)cc1Cl`, the growth was 114%.

With `Nc1cc2ccccc2c(O)c1O`, the growth is -52.6% (active).

Take `CC(C)N1CC(=O)N2CSCC2C1=O` (configuration not stated): the growth is 98.9%.

On to `CCOC(=N)CC(=O)Nc1cccc(C)c1Cl`, for which the growth is 93%.

Take `Cc1cc2c(C(C)C)c(O)c(O)c(C=Nc3ccccc3[N+](=O)[O-])c2c(O)c1-c1c(C)cc2c(C(C)C)c(O)c(O)c(C=Nc3ccccc3[N+](=O)[O-])c2c1O`: the growth is 81.3%.

Regarding `Cc1cc(C(=O)NN)c(C#N)c(=O)[nH]1`, the growth was 97.7%.

As for `COC1OC(CO)C(OC)C(O)C1O` (configuration not stated), the growth was 95.6%.

In the case of `CCOC(=O)/C(O)=C(\C=N\C(=S)Nc1ccc(Cl)c(Cl)c1)C(=O)OCC`, the growth was 92.9%.

For `O=C(c1ccccc1)c1ccc(-c2ccc(O)cc2)cc1`, the growth was 73.4%.

In the case of `CC(=O)C1C(=O)C(=O)N(c2cccc([N+](=O)[O-])c2)C1=O` (configuration not stated), the growth is 105%.

For `CCOC(OCC)C(=O)c1ccccc1`, the growth is 95.4%.

Take `Cc1ccc(O)c(N)c1`: the growth is 105%.

With `COC(=O)c1ccccc1C(=O)c1c(C)cc(C)cc1C`, the growth is 102%.

As for `COc1cc(-c2ccc(NC(=O)CC(C)=O)c(OC)c2)ccc1NC(=O)CC(C)=O`, the growth is 96.7%.

For `Oc1cccc(CNC2CCCCC2)c1`, the growth is 113%.

As for `COc1ccc(C(=O)C(=O)c2ccccc2)cc1`, the growth was 100%.

In the case of `CSc1cnc2ccccc2n1`, the growth is 96.4%.

Consider `Nc1ccc2c(c1)Cc1cc(N)c(N)cc1-2`, for which the growth was 97%.

Consider `CCCCN(C(=O)CC)c1ccccc1`, for which the growth was 97.4%.

`Nc1c(Br)cc(O)c2c1C(=O)c1ccccc1C2=O`: the growth was 34.4%.

For `CC(=O)N(C(C)=O)c1ccc(C)cc1`, the growth is 92.1%.

`Cc1cc(CC(=O)NCCO)n(CCO)c(=O)c1`: the growth is 98.8%.

Take `CCOC(=O)c1ccc(NC(C)=O)o1`: the growth is 95.4%.
